A selection: hits, their analogues and other compounds. The true share with any hit is near 9.9%.
Tau fibril ThT: blocks human tau fibril formation measured by thioflavin T. AID 1460. recombinant tau K18 P301L, heparin-induced fibrillization, ThT fluorescence. P10636. Potency, µM (highest dose often 57.4 µM), actives largely listed as inhibitors. 270,000 compounds, 2.1% hits; note: nearly all actives have a fitted effect of over 55% in size
Target sequence (P10636 561-689 P618L limits assumed): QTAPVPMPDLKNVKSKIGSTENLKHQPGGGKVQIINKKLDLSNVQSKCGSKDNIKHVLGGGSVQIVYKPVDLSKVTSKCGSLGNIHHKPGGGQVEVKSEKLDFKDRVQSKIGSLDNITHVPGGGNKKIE
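ThT emission at 510 nm, taken 1 hr after adding 30 uM dye, quantifies aggregates formed when 20 uM heparin acts on human tau K18 P301L for 6 hr at 37 C.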
HPGD block: HPGD (human) dehydrogenase inhibition. purified HPGD, NADH fluorescence kinetic, PGE2 substrate. Potency, µM, most hits filed as inhibitors. 150,000 compounds, 4.3% hits. AID 894; active = well fitted inhibition curve with a large enough effect, not every such curve was filed as active; inconclusive = small, poorly fitted or top-dose-only effect, or another doubt; inactive = no such curve, though single readings can be large or run the other way
Target sequence (P15428 whole entry, looked up): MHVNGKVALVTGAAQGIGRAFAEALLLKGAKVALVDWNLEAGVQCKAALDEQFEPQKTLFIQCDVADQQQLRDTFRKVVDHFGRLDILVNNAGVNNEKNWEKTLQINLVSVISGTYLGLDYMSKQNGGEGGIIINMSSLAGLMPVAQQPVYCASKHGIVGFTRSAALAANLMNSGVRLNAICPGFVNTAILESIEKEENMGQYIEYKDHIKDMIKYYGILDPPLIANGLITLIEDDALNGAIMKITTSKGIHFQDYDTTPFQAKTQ
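NADH formation kinetics: reaction with 30 uM PGE2 and 1 mM NAD+ (final), 20 nM enzyme, Tris-HCl pH 8 with Tween 20, after 15 min compound preincubation at room temperature. Fluorescence change, last versus first of five reads.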
Tau fluor counter: counter-screen for tau fibril formation inhibitors; tau K18 P301L (four-repeat tau fragment) Alexa594 fluorescence, heparin fibrillization; AID 1463; Potency, µM (highest dose often 57.7 µM); 280,000 compounds, 0.93% hits; note: nearly all actives have a fitted effect of over 55% in size
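Human K18 P301L tau (15 uM unlabeled plus 0.24 uM Alexa 594-labeled, final) in 100 mM sodium acetate pH 7 was mixed with compound and 20 uM heparin and incubated 6 hr at 37 C.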
ALDH1A1 inh: inhibitors of human aldehyde dehydrogenase 1A1; P00352; Purified ALDH1A1, NADH fluorescence, propionaldehyde substrate; Potency, µM (series often up to 75.3 µM), hits mostly inhibitors; 220,000 compounds, 7.3% hits; AID 1030; active = well fitted inhibition curve with a large enough effect, not every such curve was filed as active; inconclusive = small, poorly fitted or top-dose-only effect, or another doubt; inactive = no such curve, though single readings can be large or run the other way
JMJD2E inh: blocks human JMJD2E demethylase activity. 230,000 compounds, 1.6% hits. AID 2147. Potency, µM (top dose mostly 57.1 µM), usual class: inhibitors. B2RXH2. JMJD2E catalytic domain, FDH-coupled NADH fluorescence (FDH is formaldehyde dehydrogenase); note: nearly all actives have a fitted effect of over 50% in size
Tau fibril FP: blocks human tau fibril formation measured by polarization; AID 1468; Potency, µM (highest dose often 57.7 µM), hits mostly inhibitors; 280,000 compounds, 0.39% hits; K18 P301L tau heparin fibrillization, Alexa594 FP, 6 h; P10636; note: nearly all actives have a fitted effect of over 55% in size
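Steps: dispense K18 P301L tau (15 uM plus 0.24 uM Alexa 594 tracer, final) in pH 7 sodium acetate; add compound; add heparin (20 uM final); incubate 6 hr, 37 C; add ThT (30 uM final); after 1 hr ambient, read FP.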
Of the large screens only hits and unclear results are named; the others gave an inactive call; [ ] = dose if it differs, or a comment. Unless noted, calls come from the whole dose curve; as a rule, active = well fitted curve in the direction sought with a large enough effect; inconclusive = small, poorly fitted or top-dose-only effect, or another doubt; inactive = no such curve, though single readings can be large; an effect the other way counts as inactive or inconclusive.

CCCN1C(=O)/C(=C/c2c(N3CCNC(=O)C3CC(=O)OC)nc3c(C)cccn3c2=O)SC1=S (stereo unspecified)	Tau fibril ThT 5.6µM, ALDH1A1 inh 5µM (no result: HPGD block)
COC(=O)c1ccc(N2C(=O)CC(N(C)CCc3ccc(OC)c(OC)c3)C2=O)cc1 (stereo unspecified)	ALDH1A1 inh 3.5µM
CC1CCCN(C(=O)COc2ccc(Nc3ccccc3)cc2)C1 (stereo unspecified)	ALDH1A1 inh 28µM (no result: HPGD block)
O=C(O)c1cc(-c2ccc(/C=N/Nc3ccc(Cl)cc3)o2)ccc1Cl	Tau fibril ThT 8.91µM, HPGD block inconclusive, Tau fluor counter 11.2µM[quencher], ALDH1A1 inh inconclusive, JMJD2E inh inconclusive
CC(C)C[C@@H](CN(C)N=O)N(C[C@H](Cc1ccccc1)N(CCc1ccccc1)N=O)N=O	ALDH1A1 inh 8.91µM (no result: HPGD block)
CC1=C(C#N)C(=O)NC(=O)/C1=C/c1ccc(-c2ccc(S(N)(=O)=O)cc2)o1	Tau fibril ThT 15.8µM, Tau fluor counter inconclusive, ALDH1A1 inh inconclusive, JMJD2E inh inconclusive (no result: HPGD block)
CSCCOC(=O)C1=C(C)Nc2ccc(C)cc2S1	Tau fibril ThT inconclusive, Tau fluor counter inconclusive, ALDH1A1 inh 14µM
CC1=C(C(=O)Nc2ccccc2)C(c2ccncc2)n2nc(SCc3ccccc3)nc2N1 (stereo unspecified)	none (no result: HPGD block, ALDH1A1 inh, JMJD2E inh)
Cc1ccc(C(=O)NC(=S)Nc2ccccc2C(F)(F)F)cc1C	ALDH1A1 inh 4.5µM
Cc1cc(S(=O)(=O)N(Cc2ccccc2Cl)c2ccc3c(c2)CCC3)ccc1-n1cnnn1	ALDH1A1 inh 5µM
COc1ccc(OCC(O)CNS(=O)(=O)c2cccc(Cl)c2)cc1 (stereo unspecified)	ALDH1A1 inh 10µM (no result: HPGD block)
Cn1cc(CNC(=O)/C=C/c2ccc(Cl)cc2)cn1	none
CS(=O)(=O)N1CCN(c2ccccc2NC(=S)NC(=O)c2cccs2)CC1	Tau fluor counter inconclusive, ALDH1A1 inh 0.45µM (no result: HPGD block)
COc1ccc(CCNC(=O)c2cnc3ccc(C)cn3c2=O)cc1	none (no result: HPGD block, ALDH1A1 inh, JMJD2E inh)
OCC#CCSc1nnc(-c2ccc(Br)cc2)o1	Tau fibril ThT inconclusive
Cc1nn(CCC(=O)Nc2ccccc2Br)c(=O)c2nn(-c3ccccc3)c(C)c12	none (no result: HPGD block, ALDH1A1 inh, JMJD2E inh)
NC(=O)/C(=N\OC(=O)c1ccco1)c1nc(-c2ccc(Br)cc2)cs1	Tau fibril ThT inconclusive, HPGD block 12.6µM, ALDH1A1 inh 12.6µM, JMJD2E inh inconclusive
O=C(CN1CCOCC1)Nc1ccc(C2CCCCC2)cc1	HPGD block 16µM, ALDH1A1 inh 25µM
Cc1cc(C(=O)N/N=C/c2cc([N+](=O)[O-])ccc2O)c2ccccc2n1	Tau fibril ThT inconclusive, JMJD2E inh 28µM
CN1CCN(CCCNC(=O)c2cnn(-c3ccc(F)cc3)c2-n2cccc2)CC1	none (no result: HPGD block, ALDH1A1 inh, JMJD2E inh)
CC1(CC(=O)O)O[C@H]2CCCCC[C@H]2O1 (stereo partly specified) (tested in a mixture with another compound)	none (no result: Tau fibril ThT, Tau fluor counter, JMJD2E inh, Tau fibril FP)
O=C(C1CCC(Cn2c(=O)c3sccc3n(Cc3cccc(F)c3)c2=O)CC1)N1CCCCC1 (stereo unspecified)	none (no result: HPGD block, ALDH1A1 inh, JMJD2E inh)
CCC(=O)/C=C1/Sc2ccc(OC)cc2N1CC	Tau fibril ThT inconclusive
C/C(=N\NC(=O)C1=NNC(=O)C1C)c1cccs1 (stereo unspecified)	none (no result: HPGD block)
Cc1cc(Br)c(OCC(=O)NN)c2c1CCC2	ALDH1A1 inh 2µM (no result: HPGD block)
CCOC(=O)/C(=C/c1c(C)n(C)c2ccc([N+](=O)[O-])cc12)C(C)=O	Tau fibril ThT inconclusive, Tau fibril FP inconclusive
COc1ccc(OCC(O)CNC(=O)c2ccc(OC)cc2)cc1 (stereo unspecified)	ALDH1A1 inh inconclusive (no result: HPGD block)
CCOC(=O)CSC1=NC(=O)/C(=C\c2ccc(OC(C)=O)cc2)S1	Tau fibril ThT inconclusive, HPGD block 25.1µM
CCC(CC)C(=O)Nc1nc2c(s1)CC(C)CC2 (stereo unspecified)	none (no result: HPGD block, ALDH1A1 inh, JMJD2E inh)
CC(=O)c1cc2c(cc1NC(=O)CCC1CCCC1)OCO2	HPGD block inconclusive
